PLC-gamma1 inh: inhibitors of human phospholipase C gamma1; purified PLC-gamma1, fluorogenic substrate, fluorescence; inhibition, % at 12.2 µM; 370,000 compounds, 0.84% hits; AID 720700; in the data active = inhibition above about 9.5%
UHRF1 binding: UHRF1 methyl-DNA binding inhibition; UHRF1 binding to methylated oligo, TR-FRET; inhibition, % at 4.4 µM; 370,000 compounds, 0.75% hits; AID 687016; in the data active = inhibition above about 21%;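 also: UHRF1 SRA domain binding a hemimethylated CpG hairpin DNA probe; 0% = median of test compound wells and 100% = reference inhibitor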
Target sequence (Q96T88 whole entry, looked up, the tested form may be a part): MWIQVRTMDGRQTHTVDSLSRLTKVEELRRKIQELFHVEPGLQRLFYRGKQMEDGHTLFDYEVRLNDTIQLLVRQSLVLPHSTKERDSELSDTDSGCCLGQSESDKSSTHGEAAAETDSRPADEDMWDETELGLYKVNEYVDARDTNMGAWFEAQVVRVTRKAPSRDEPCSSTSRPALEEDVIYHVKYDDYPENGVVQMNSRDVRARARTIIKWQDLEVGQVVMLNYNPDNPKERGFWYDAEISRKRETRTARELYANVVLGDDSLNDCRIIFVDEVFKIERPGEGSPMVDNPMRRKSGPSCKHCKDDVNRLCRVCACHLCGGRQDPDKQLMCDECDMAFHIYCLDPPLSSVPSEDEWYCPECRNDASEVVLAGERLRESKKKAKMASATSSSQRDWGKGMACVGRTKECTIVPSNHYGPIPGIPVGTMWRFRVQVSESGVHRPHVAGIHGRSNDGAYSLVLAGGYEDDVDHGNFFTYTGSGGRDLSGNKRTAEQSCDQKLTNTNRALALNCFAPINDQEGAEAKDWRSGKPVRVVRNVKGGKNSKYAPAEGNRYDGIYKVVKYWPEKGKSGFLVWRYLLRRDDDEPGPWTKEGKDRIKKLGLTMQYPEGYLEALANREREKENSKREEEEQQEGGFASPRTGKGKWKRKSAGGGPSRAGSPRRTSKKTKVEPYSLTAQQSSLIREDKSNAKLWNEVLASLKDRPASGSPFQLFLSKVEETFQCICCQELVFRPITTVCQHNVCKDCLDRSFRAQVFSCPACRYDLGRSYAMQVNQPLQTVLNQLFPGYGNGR
LEDGF integ inh: blocks HIV-1 LEDGF/p75-dependent DNA integration. inhibition, % at 3.7 µM. TR-FRET IN-LEDGF/p75 DNA integration, Eu/Cy5. 370,000 compounds, 0.64% hits;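 active = inhibition above the screen-wide mean plus 3 SD, cut at about 13% in these data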;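 also: signal is the Cy5 over europium emission ratio at 671 and 618 nm; 0% = plate median of compound wells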
PLC-beta3 inh: inhibitors of human phospholipase C beta3. Purified PLC-beta3, fluorogenic substrate, fluorescence. inhibition, % at 12.2 µM. 370,000 compounds, 0.18% hits. AID 720704; in the data active = inhibition above about 11%;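 also: 0% = median of compound wells on plate and 100% = full blocker control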
MBD2 DNA inh: blocks human MBD2 binding to methylated DNA; Q9UBB5; TR-FRET, MBD2 binding to methylated oligonucleotide; inhibition, % at 4.4 µM; 370,000 compounds, 0.31% hits; in the data active = inhibition above about 13%
IN multimer act: HIV-1 integrase multimerization activation, counter-screen; shares compounds with LEDGF integ inh; TR-FRET HIV-1 integrase multimerization, biochemical; activation, % at 7.7 µM; 2,000 compounds, 17% hits; in the data active = activation above about 8.9%
TRFRET interf: TR-FRET optical interference, LEDGF/p75 integration counter-screen; 2,000 tested, under 10 active; TR-FRET optical interference counterscreen, HIV-1 IN multimerization; inhibition, % at 7.7 µM; shares compounds with LEDGF integ inh;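 active = inhibition above the mean over all tested compounds plus 3 SD, which no compound reached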;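 also: 0% = integrase with antibodies and DMSO and 100% = antibodies without integrase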
LEDGF integ conf: confirmation of HIV-1 LEDGF/p75-dependent integration inhibitors | shares compounds with LEDGF integ inh | TR-FRET LEDGF/p75-dependent HIV-1 integration, biochemical | inhibition, % at 3.7 µM | 2,000 compounds, 36% hits; in the data active = inhibition above about 14%
The depositor's hits bear a star; nt = no result shown; ! = a repeat was not active. This is a sample that favours compounds with a hit; in the whole collection about 2.4% have one here.

SMILES | PLC-gamma1 inh | UHRF1 binding | LEDGF integ inh | PLC-beta3 inh | MBD2 DNA inh | IN multimer act | TRFRET interf | LEDGF integ conf
CN(C(=O)Oc1cccc2cccnc12)c1ccccc1 | 3 | -3 | 2 | 6 | -5 | nt | nt | nt
O=C(NC(CCC(O)CO)P(=O)(Oc1ccccc1)Oc1ccccc1)OCc1ccccc1 (centres undefined) | -1 | -1 | -1 | 3 | 0 | nt | nt | nt
O=C(c1cc(-c2ccc(Cl)cc2)n(-c2ccc(Cl)cc2Cl)n1)N1CCOCC1 | 1 | 3 | 26* | 1 | 3 | 0 | -2 | -8
COc1ccc(-n2c(O)c(C(C)=NCCN3CCNCC3)c(=O)[nH]c2=O)cc1 | 1 | 6 | 17* | 0 | 3 | 0 | 2 | 3
COC1CC2C=C(C)C=CC=CC(=O)NC(c3ccccc3)CC=CCCC(O)CC(=O)C2=C1O (centres undefined) | -9 | 19 | 22* | -17 | 5 | 5 | -24 | 50*
CC[C@@H](CO)NC(=O)[C@@H]1C=C2c3cccc4[nH]cc(c34)C[C@H]2N(C)C1 | -278 | 11 | 14* | -384 | 0 | 0 | 1 | 17*
O=C(CNCc1c(F)cccc1F)N1CCC2(CC1)OCCO2 | 2 | -1 | 7 | 6 | 3 | nt | nt | nt
CN1C(=O)C(=Cc2cn(CC#N)c3ccccc23)C(=O)N(C)C1=O | -26 | 2 | 16* | -25 | -1 | 0 | -1 | -5
CCc1ccc(N2C(=O)NC(=O)/C(=C\c3cc(C)n(-c4cc(C(=O)O)cc(C(=O)O)c4)c3C)C2=O)cc1 | -4 | 14 | 29* | -26 | -2 | 6 | -20 | 21*
O=C(NC1CCCCC1)N1Cc2cc(-c3cccc(F)c3)ccc2-n2nncc2C1 | 1 | 0 | 4 | -1 | -3 | nt | nt | nt
CCC1CN1P(=S)(N1CC1CC)N1CC1CC (centres undefined) | -3 | 0 | -6 | -11 | 4 | nt | nt | nt
Cc1cc(C)n(CCOC(=O)C2C(C=C(Cl)Cl)C2(C)C)n1 (centres undefined) | 0 | 7 | -5 | 3 | -7 | nt | nt | nt
O=c1[nH]c(=O)n(-c2cccc3ccccc23)c(O)c1/C=N/N1CCCCCC1 | -2 | -3 | -2 | -5 | -1 | nt | nt | nt
O=C(OCc1ccccc1)N1CCC2CC1c1cc(N3Cc4ccccc4-n4nncc4C3)ccc12 (centres undefined) | 3 | 6 | 26* | -5 | 4 | 2 | -6 | 12
COc1ccc2c(c1)NP(=S)(c1ccccc1)N2C (centres undefined) | -57 | 15 | 18* | -72 | -8 | 5 | -18 | 1
COC(=O)C1=C(C)NC(=S)NC1c1ccc(N(CCCl)CCCl)cc1Cl (centres undefined) | -10 | 0 | 1 | -17 | 0 | nt | nt | nt
CC1CCCCN1Cc1c[nH]c2ccccc12 (centres undefined) | -5 | 0 | -3 | -8 | -2 | nt | nt | nt
CCC(CO)NC(=O)C1C=C2c3cccc4[nH]cc(c34)CC2N(C)C1 (centres undefined) | -141 | 10 | 21* | -183 | 4 | 0 | -1 | 5
CCc1ccc(OCC(=O)N2CCN(Cc3ccc4c(c3)OCO4)CC2)cc1 | 1 | -1 | 2 | -5 | 0 | nt | nt | nt
CC[C@@H](CO)NC(=O)[C@@H]1C=C2c3cccc4c3c(cn4C)C[C@H]2N(C)C1 | -184 | 17 | 25*! | -268 | 5 | 2 | -7 | 14*
CCN(CC)c1ccc(CNCCc2ccccc2F)cc1 | 3 | 0 | 0 | -1 | -3 | nt | nt | nt
O=[N+]([O-])c1ccc(Nc2ccccc2)cc1 | -7 | -6 | -1 | -6 | 0 | nt | nt | nt
CCN(CC)C(=O)Cn1cc(/C=C2\C(=O)NC(=O)N(c3ccccc3F)C2=O)c2ccccc21 | -2 | 0 | 18* | 1 | 2 | 2 | -6 | 5
O=c1cccc2n1CC1CC2CN(C(c2cccc(F)c2)c2sc3ncnn3c2O)C1 (centres undefined) | 0 | -2 | 17* | 1 | -5 | 0 | 2 | 1

Assay outcomes deposited in PubChem BioAssay by The Scripps Research Institute Molecular Screening Center.
